An excerpt weighted towards active compounds, which were near 22% of everything screened.
CYP2C9 inh: human CYP2C9 inhibition; P11712; CYP2C9 Supersomes, luciferin-H conversion, luminescence; inhibition, % at 5 µM; 96,000 compounds, 20% hits; AID 777;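 active = blocking of liver enzyme CYP2C9 beyond about 50% at 5 µM, limit read from the data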
Target sequence (P11712 whole entry, looked up): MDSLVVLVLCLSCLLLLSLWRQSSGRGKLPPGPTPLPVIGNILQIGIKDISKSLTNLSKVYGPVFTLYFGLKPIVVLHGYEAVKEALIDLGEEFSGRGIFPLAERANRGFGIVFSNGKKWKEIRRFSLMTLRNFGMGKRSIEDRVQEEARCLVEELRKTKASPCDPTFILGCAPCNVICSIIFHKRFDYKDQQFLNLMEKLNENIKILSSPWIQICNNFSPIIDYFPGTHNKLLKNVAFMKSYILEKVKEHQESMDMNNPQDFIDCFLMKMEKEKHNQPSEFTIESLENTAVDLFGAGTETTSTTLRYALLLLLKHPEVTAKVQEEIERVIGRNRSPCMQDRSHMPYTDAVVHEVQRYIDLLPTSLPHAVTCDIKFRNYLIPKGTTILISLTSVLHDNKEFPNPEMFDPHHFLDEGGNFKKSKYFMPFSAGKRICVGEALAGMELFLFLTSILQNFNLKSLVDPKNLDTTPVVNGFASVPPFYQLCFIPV
CYP2C19 inhib: blocks human cytochrome P450 2C19; inhibition, % at 5 µM; AID 778; CYP2C19 Supersomes, luciferin-H EGE luminescence, 30 min; P33261; 96,000 compounds, 21% hits;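 active = CYP2C19 inhibition above a set limit at 5 µM in the primary screen, cut at about 50% in these data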
Measles CPE: protection of cells from measles virus; Measles virus-infected cells, CPE protection, absorbance; protection (pct of control), % at 4 µM; 140,000 compounds, 1.5% hits; AID 841; in the data active = protection mostly above about 24%, no sharp cut-off; inactive = mostly below about 26%
CYP2C9 activ: CYP2C9 (human) activation; activation factor at 5 µM; AID 1024; 96,000 compounds, 1.4% hits; recombinant CYP2C9, luciferin-H conversion, luminescence; active compounds read high; factor 1 = untreated enzyme, 0 = blocked;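 active = activation factor of 2 or more for CYP2C9 at a 5 µM dose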
CYP2C19 activ: activators of human cytochrome P450 2C19. P33261. recombinant CYP2C19, luciferin-H EGE luminescence; active compounds read high; 0 = fully inhibited enzyme, 1 = untreated enzyme. activation factor at 5 µM. 96,000 tested, under 10 active. AID 1025;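 active = activation factor of at least 2 at 5 µM in the primary screen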
Large screens that a line does not name were inactive.

C/C(Cn1nc([N+](=O)[O-])cc1C)=N\NC(=O)c1cccc(Br)c1	CYP2C19 inhib 59
CCc1nnc(NC(=O)CSc2nnc(C3CCCCC3)n2-c2cccc(Cl)c2)s1	none (no result: CYP2C9 inh, CYP2C19 inhib, CYP2C9 activ, CYP2C19 activ)
C/C(=C\C(=O)c1ccccc1)Nc1ccc2c(c1)OCO2	Measles CPE 30 (no result: CYP2C9 inh, CYP2C19 inhib, CYP2C9 activ, CYP2C19 activ)
COc1ccc(OC)c(C(=O)c2coc3ccc(OC(C)=O)cc23)c1	none (no result: CYP2C9 inh, CYP2C19 inhib, CYP2C9 activ, CYP2C19 activ)
COC(=O)CSC1=C(C#N)C(c2cccc(OC)c2)CC(=O)N1 (configuration not stated)	CYP2C9 inh 75, CYP2C19 inhib 71
CCNC(=O)N1c2ccc(OCC)cc2C(C)=CC1(C)C	CYP2C9 inh 50.4, CYP2C19 inhib 66.6
C=CCN1C(=O)OC2(CCCCC2)C1(C)O (configuration not stated)	none (no result: CYP2C9 inh, CYP2C19 inhib, CYP2C9 activ, CYP2C19 activ)
O=C(Nc1nc(=O)n(C(=O)C2CC2)s1)c1ccccc1	CYP2C9 inh 80
COc1ccc(OC)c(C2C(C#N)=C(N)Oc3cc(C)n(Cc4ccccn4)c(=O)c32)c1 (configuration not stated)	none
CC(C)NC(=O)COC(=O)c1cc(F)c(F)cc1Cl	none
COc1ccc(OC(=O)c2cn(C)nc2C(F)(F)F)cc1	CYP2C19 inhib 61
COc1nc(Oc2ccc(=O)[nH]n2)nc(N2CCOCC2)n1	Measles CPE 44
C=CCSc1nnc(NC(=O)CSc2nnc(C)s2)s1	none
CCCSc1nnc(CN2CCOCC2)n1C	none
CCc1ccc(NCc2nc(-c3ccccc3)no2)cc1	none (no result: CYP2C9 inh, CYP2C19 inhib, CYP2C9 activ, CYP2C19 activ)
CC(C)CCN(C)C1CCN(S(=O)(=O)c2cccc(C(F)(F)F)c2)CC1	CYP2C19 inhib 52.1
CC1CCN(C(=S)c2ccccc2O)CC1	CYP2C19 inhib 94
O=C(/C(=C/c1ccccc1)n1cncn1)c1ccc(Cl)cc1Cl	none (no result: CYP2C9 inh, CYP2C19 inhib, CYP2C9 activ, CYP2C19 activ)
CNC(=O)C1(C)C=CCN1C(=O)c1ccccc1 (configuration not stated)	none (no result: CYP2C9 inh, CYP2C19 inhib, CYP2C9 activ, CYP2C19 activ)
Cc1ccnc(N2CCC(C(=O)Nc3ccc4c(c3)CCC4)CC2)n1	none
O=C(O)CSCCc1ccccn1	none
NC1(N)OC(CN2C(=O)c3ccccc3C2=O)CS1 (configuration not stated)	CYP2C19 inhib 52
O=C(c1ccc(Br)o1)N(Cc1ccccc1)c1ccccn1	CYP2C19 inhib 72
Cc1ccc(C2=[N+]([O-])C(C)(C)N(O)C2(C)C)cc1	Measles CPE 46 (no result: CYP2C9 inh, CYP2C19 inhib, CYP2C9 activ, CYP2C19 activ)
O=S(=O)(c1cccc(C(F)(F)F)c1)N1CCC(O)(c2cccnc2)CC1	CYP2C19 inhib 88 (no result: Measles CPE)
CN(Cc1cccc(F)c1)C(=O)c1ccc(S(=O)(=O)C(F)F)cc1	CYP2C19 inhib 59
Cc1ccc2c(c1)NCC(C(=O)NC1CCCCC1)O2 (configuration not stated)	CYP2C19 inhib 59
Cc1ccc(S(=O)(=O)N(C)Cc2cc3ccccc3[nH]c2=O)cc1	none
CCCCNC(=O)N1CCOCCOCCN(C(=O)NCCCC)CCOCC1	none
Cc1cc(-c2n[nH]c(=S)n2CC(C)C)cs1	none (no result: CYP2C9 inh, CYP2C19 inhib, CYP2C9 activ, CYP2C19 activ)
CC(=O)Nc1ccc(S(=O)(=O)NCCSCc2cccc(Cl)c2)cc1	none (no result: CYP2C9 inh, CYP2C19 inhib, CYP2C9 activ, CYP2C19 activ)
C[N+]1(CCCCCCC(=O)/C=N/O)CCCCCC1	Measles CPE 32
CCOc1ccc2oc(C(=O)OCC(=O)NC(=O)NC3CCCC3)c(C)c2c1	none
CCc1nc2c(C#N)c(-c3ccc(Cl)cc3)ccn2n1	none
C=CCn1c(SCC(=O)Nc2sc3c(c2C#N)CCC3)nnc1C1COc2ccccc2O1 (configuration not stated)	CYP2C9 inh 66
Cc1cc2n(n1)C(c1ccccc1)Nc1ccccc1-2 (configuration not stated)	none
CCn1nc(C(=O)N2CCN(Cc3ccc4c(c3)OCO4)CC2)c2ccccc2c1=O	CYP2C9 inh 61
CN1/C(=C/C=N/n2cnnc2)C(C)(C)c2ccccc21	CYP2C19 inhib 92

Screening data as filed in PubChem BioAssay.
